# High-throughput results from PubChem.
# ClpP mod: qHTS Assay for Activators of ClpP | AID 651965, 2013 | Potency, µM (highest dose often 57.5 µM) | 340,000 compounds, 1.9% hits | purified B. subtilis ClpP, FRET peptide cleavage, 20 min | ATP-dependent Clp protease proteolytic subunit (Bacillus subtilis (strain 168)), P80244; active = well fitted falling curve with a large enough effect; inconclusive = small, poorly fitted or top-dose-only effect; inactive = no such curve, though single readings can be large or run the other way; also: the source files actives as falling curves though it sought activators and does not explain the sign; nearly all actives have a fitted effect of over 65% in size
#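 Purified B. subtilis ClpP, 10 microg/mL final in Tris/HCl pH8 with KCl, BSA, glycerol and Tween-20, cleaved an Abz/nitrotyrosine-quenched decapeptide. Fluorescence (ex 320, em 430) was read at 0 and 20 min at room temperature. Delta was normalized to 5.8 microM ADEP and DMSO/no-enzyme controls.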
# Rango-impB inh: Rango-importin beta binding inhibition. Q14974. Rango CFP/YFP FRET sensor + importin beta, 45 min. Potency, µM (titrated, usually from 92.2 µM). 340,000 compounds, 0.031% hits; calls by dose curve; also: nearly all actives have a fitted effect of over 15% in size
#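 FRET biosensor Rango (snurportin 1 IBB between N-terminal EYFP and C-terminal Cerulean), 50 nM in PBS/1 mM DTT/0.02% Tween-20/0.1% BSA, preincubated 5 min RT with compound; 0.125 microM importin beta added, 45 min RT, CFP/YFP FRET ratio read.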
# PTAP TSG101 blk: blocks PTAP/TSG101 interaction to inhibit HIV-1 budding | Fluorescence polarization, FITC-PTAP peptide / Tsg101 binding | Potency, µM (titrated, usually from 115 µM), usual class: inhibitors | Q99816 | 340,000 tested, under 10 active | AID 493005; active = well fitted inhibition curve with a large enough effect in the main read-out, with a control signal flat, not every such curve was filed as active; inconclusive = small, poorly fitted or top-dose-only effect, or effect the other way, or a change in a side signal; inactive = no such curve, though single readings can be large or run the other way
#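 Tsg101 binding domain (10 uM final) was mixed with compound and a FITC-labeled PTAP peptide (50 nM final) in HEPES pH 7.5 buffer with NaCl, Tween 20, EDTA and TCEP; fluorescence polarization was read after 20 min at r.t.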
# Rango dissoc inh: prevents RanGTP from dissociating the Rango-importin beta complex | O95149+P62826 | Biochemical FRET Rango-importin beta, RanGTP-induced dissociation | Potency, µM (top dose mostly 46.1 µM) | 340,000 compounds, 0.071% hits; calls by dose curve; also: nearly all actives have a fitted effect of over 45% in size
#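 Rango FRET biosensor (snurportin-1 IBB flanked by N-terminal EYFP and C-terminal CFP10) at 0.1 uM, with 0.25 uM importin beta in PBS, 1mM DTT, 0.02% Tween-20, 0.1% BSA. 0.6 uM Ran, 2mM GTP and 0.2 uM RCC1 were then added for 45 min at room temperature. Inhibition read as loss of FRET rise.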
# ALOX12 inh: ALOX12 (human) lipoxygenase inhibition; P18054; purified 12hLO, xylenol orange hydroperoxide absorbance; Potency, µM (doses to about 108 µM), actives largely listed as inhibitors; 580,000 compounds, 1.1% hits; AID 1671190
# Target sequence (P18054 whole entry, looked up): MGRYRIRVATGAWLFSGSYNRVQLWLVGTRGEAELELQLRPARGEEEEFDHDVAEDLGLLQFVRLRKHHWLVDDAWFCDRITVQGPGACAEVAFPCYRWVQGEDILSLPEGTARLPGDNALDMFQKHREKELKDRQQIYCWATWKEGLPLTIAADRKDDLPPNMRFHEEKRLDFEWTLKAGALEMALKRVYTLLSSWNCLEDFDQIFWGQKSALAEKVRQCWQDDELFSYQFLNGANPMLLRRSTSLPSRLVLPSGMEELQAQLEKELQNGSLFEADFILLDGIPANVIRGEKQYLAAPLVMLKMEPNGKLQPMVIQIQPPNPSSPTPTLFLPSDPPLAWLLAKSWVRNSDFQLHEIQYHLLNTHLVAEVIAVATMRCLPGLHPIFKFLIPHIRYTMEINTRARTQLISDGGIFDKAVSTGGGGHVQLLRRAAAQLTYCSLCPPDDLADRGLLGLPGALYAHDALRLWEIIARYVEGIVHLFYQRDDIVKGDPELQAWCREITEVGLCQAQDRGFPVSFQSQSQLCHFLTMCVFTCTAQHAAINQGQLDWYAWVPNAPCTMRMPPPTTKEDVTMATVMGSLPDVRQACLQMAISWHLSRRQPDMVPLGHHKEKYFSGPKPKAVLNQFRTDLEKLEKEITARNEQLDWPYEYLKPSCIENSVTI
#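 Purified human 12hLO at 150 nM in 25 mM Hepes, 0.01% Triton X-100, pH 7.0, preincubated 15 min at room temperature with compound. Reaction started with 40 uM arachidonic acid, 30 min at room temperature. Hydroperoxide measured by Fe-xylenol orange, 573/405 nm absorbance ratio.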
# TDP1 inh: blocks human tyrosyl-DNA phosphodiesterase 1; Q9NUW8; recombinant TDP1, AlphaScreen DNA substrate cleavage; Potency, µM (top dose mostly 130 µM), usual class: inhibitors; 350,000 compounds, 0.28% hits; AID 485290; also: nearly all actives have a fitted effect of over 40% in size
#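 Tdp1 1 nM final; 15 min RT w/ cpd; substrate 15 nM, 5 min; beads 10 ug/ml, 10 min; AlphaScreen read. Neg ctrl: no enzyme.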
# Numbers stand for hits; - = inactive; ? = inconclusive; . = no result given; [ ] = remark or other dose. Most compounds without a hit are left out; they make up all but 2.4% or so of the library. Unless noted, calls follow the shape of the dose curve; as a rule, active = well fitted curve in the direction sought with a large enough effect; inconclusive = small, poorly fitted or top-dose-only effect, or another doubt; inactive = no such curve, though single readings can be large; an effect the other way counts as inactive or inconclusive.
SMILES,ClpP mod,Rango-impB inh,PTAP TSG101 blk,Rango dissoc inh,ALOX12 inh,TDP1 inh
O=C(NCc1ccco1)c1cc2ccccc2oc1=O,.,.,.,.,-,.
O=C1ON=C(c2ccc([N+](=O)[O-])cc2)/C1=C/c1ccccc1O,.,-,-,-,?,.
N#C/C(=C/C1=Cc2cc(Cl)ccc2OC1)c1nc2ccccc2[nH]1,.,.,.,.,16µM,.
O=C1C=C(c2ccccc2)CC(c2cccs2)C1n1cnc([N+](=O)[O-])c1 (configuration not stated),-,-,-,-,?,-
N#Cc1c(-c2ccco2)cc(-c2ccc(F)cc2)nc1N,35µM,?,-,?,5.6µM,-
COc1ccc(/C=C/C(=O)OCC(=O)Nc2ccc(Cl)c(S(=O)(=O)N(C)C)c2)cc1OC,-,-,-,-,0.79µM,-
CCOC(=O)C1CCN(C(=O)c2cc3cc4cc(OC)ccc4nc3o2)CC1,17.8µM,-,-,-,-,-
Cc1oc(-c2ccc(F)cc2)cc1-c1nn2c(-c3ccco3)nnc2s1,.,.,.,.,11.2µM,.
CN1CCc2c([nH]c3ccccc23)C12CCN(C(=O)c1ccncc1)CC2,.,.,.,.,-,.
CCCNC(=O)N1C[C@@H](Oc2cccnc2)C[C@@H]1C(=O)NCCOC,.,.,.,.,-,.
Cc1cc2cc(NS(=O)(=O)c3ccc4ccccc4c3)ccc2[nH]1,.,.,.,.,10µM,.
CNC(=O)NC(=O)COC(=O)c1cc(-c2ccco2)nc2ccccc12,.,.,.,.,16µM,.
Cc1ccc(Cn2cccc(NC(=O)NCc3ccccc3)c2=O)cc1,32µM,-,-,-,-,-
COC(=O)c1ccc(NC(=O)c2ccc3c(c2)C(=O)N(C)C3=O)cc1,11.2µM,-,-,-,-,.
CC(C)(C)c1ccc(/C=N/NC(=S)NC2CCCCC2)cc1,-,-,-,?,28.2µM,-
Cc1cccc(OCC(=O)NCc2n[nH]c(=O)c3ccccc23)c1,-,-,-,-,-,.
Cc1cc2ccccc2n1CC(=O)NCCCC(=O)O,.,.,.,.,-,.
O=C(Nc1ccccc1-c1nnc(SCc2ccccc2)o1)c1ccccc1,28µM,-,-,-,-,-
Cn1cnc2cc(Nc3ccc(Cl)cc3F)cc(C(=O)NCc3cccnc3)c21,.,.,.,.,-,.
CCOc1ccc2oc(C(=O)OCC(=O)N3CCCC(C)C3)c(C)c2c1 (configuration not stated),28µM,-,-,-,-,-
COc1ccccc1CC(=O)Nc1ccc2nc(N3CCC(C)CC3)cc(C)c2c1,-,.,.,.,-,-
COc1cc(C(=O)NC(=S)Nc2ccc(Cc3ccncc3)cc2)cc(OC)c1OC,-,-,-,-,-,.
CCOC(=O)C1=C(CNc2ccc(C)c(Cl)c2)NC(=O)NC1c1ccc(Cl)cc1 (configuration not stated),.,.,.,.,8.9µM,.
O=C(OCc1ccccc1)N1CCC2CC1c1cc(N3CCN(C(=S)NCCc4ccccc4)CC3)ccc12 (configuration not stated),-,.,.,.,20µM,.
COc1ccc(/C=C2\SC(=O)N(CCNC(=O)Cc3coc4cc(OC)ccc34)C2=O)cc1,-,-,-,-,?,-
SMILES,ClpP mod,Rango-impB inh,PTAP TSG101 blk,Rango dissoc inh,ALOX12 inh,TDP1 inh
O=C(O)c1ccc(CNc2ccccc2C(=O)O)cc1,32µM,-,-,-,-,-
Cc1ccc(NS(=O)(=O)c2ccc(-c3cnc(C4CC4)o3)cc2)cc1F,.,.,.,.,3.55µM,.
O=C1Nc2ccccc2CC12CN([S+](=O)([O-])c1ccccc1)C2,.,.,.,.,-[6.33 µM],.
COc1c(C)cccc1C(=O)Nc1ccc(-c2nc3ccccc3o2)cc1,.,.,.,.,-,.
COc1ccc2[nH]c(=O)cc(C(=O)O)c2c1,.,-,-,-,-,22.4µM
COc1ccc(S(=O)(=O)N2CCN(C(=O)C3=Cc4cc(Cl)ccc4OC3)CC2)cc1OC,.,.,.,.,-,.
FCCCOc1ccc(-c2nccc(-c3ccc(Cl)cc3)n2)cc1,-,-,-,-,-,-
COc1cc([N+](=O)[O-])cc(/C=C2/SC(=S)N(Cc3ccccc3)C2=O)c1O,-,-,-,-,16µM,.
O=C(CCCc1ccccc1)NCC(=O)N1CCCCCCNC(=O)CC1c1ccccc1 (configuration not stated),.,.,.,.,-,.
COc1cc2c(cc1OC)-c1nnc(-c3ccco3)n1C1(CCCC1)C2,31.6µM,-,-,-,-,-
CC(NC(=O)C1CCCC1)c1cccc(C(F)(F)F)c1 (configuration not stated),.,.,.,.,-,.
CN1CCCN(C(=O)c2ccc(F)cc2)c2ccccc21,.,.,.,.,-,.
N#Cc1c(N2CCCCC2)nc(N)c2c(N)nc3c(c12)CC(c1ccccc1)O3 (configuration not stated),28µM,?,-,-,-,-
CCc1nnc(NS(=O)(=O)c2ccc(NC(=S)NC(=O)c3ccc(OC)c(OC)c3)cc2)s1,-,-,-,?,8.9µM,-
COc1ccc(OC)c(C2CC(=O)N3CN(c4ccccc4F)CSC3=C2C#N)c1 (configuration not stated),-,-,-,-,?,-
COc1ccccc1CNC(=O)COC(=O)c1cc(-c2ccco2)nc2ccccc12,-,?,-,?,?,.
O=C(CCS(=O)(=O)c1ccc(Br)cc1)NCc1cccs1,-,-,-,-,-,22.4µM
CCOC(=O)c1ccccc1NC(=O)COC(=O)CCCOc1ccccc1,?,-,-,-,-,.
N#Cc1c(SCc2c(Cl)cccc2Cl)nc(N)[nH]c1=S,-,-,-,-,31.6µM,-
Cc1ccccc1Cc1sc(N)nc1C,.,.,.,.,14µM,.
CC(C)(C)c1ccc(-c2cc3ccccn3c2)cc1,.,.,.,.,22µM,.
Cc1ccc(-c2cc3nc(C)cc(NCc4ccco4)n3n2)cc1,28µM,?,.,?,-,-
Cc1ccc(N2C(=O)N(CC(=O)Nc3ccccc3C(F)(F)F)C(=O)C2C)cc1 (configuration not stated),16µM,-,-,-,-,-
CC(=O)Nc1ccc(S(=O)(=O)N2CCC(NC(=O)CC3CCCC3)CC2)cc1,.,.,.,.,-,.
